Measured values as given in PubChem BioAssay (NCI).
Compounds without any hit were thinned out: in the full panel of roughly 79,000, 15% have a hit. Calls of active or inactive are those of the source. No stated cut-off is given here; in the data, active means growth inhibition above about 70%; inactive means the rest.

Legend:
[1] = NCI Yeast Anticancer Drug Screen. Data for the rad52 strain (AID 147);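 further: 0% = growth of vehicle-treated control cultures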; details: S. cerevisiae rad52 mutant growth inhibition, stronger effect = higher value
Summary of the method: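 Yeast strain carrying a DNA damage repair alteration was exposed to test compounds. Growth inhibition was measured relative to vehicle-treated controls.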

[2] = NCI Yeast Anticancer Drug Screen. Data for the wt1 strain (AID 149);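 further: 0% = growth of vehicle-treated wt1 cultures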; details: S. cerevisiae wt1 strain (SPY 50644) growth inhibition, stronger effect = higher value
Summary of the method: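 Measured: growth of wt1 yeast under compound versus vehicle treatment, reported as inhibition.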

[3] = NCI Yeast Anticancer Drug Screen. Data for the rad50EPP+ strain (AID 151);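 further: 0% = growth of vehicle-treated control cultures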; details: S. cerevisiae rad50 mutant strain, stronger effect = higher value
Summary of the method: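 Yeast strain carrying rad50 alteration (rad50EPP+) exposed to compounds; growth inhibition measured relative to vehicle-treated controls.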

[4] = NCI Yeast Anticancer Drug Screen. Data for the mgt1 strain (AID 153); details: S. cerevisiae mgt1 mutant growth inhibition, stronger effect = higher value
Summary of the method: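 Yeast mgt1 strain (DNA repair/cell-cycle alteration panel) exposed to compounds; growth inhibition measured relative to vehicle-treated controls.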

[5] = NCI Yeast Anticancer Drug Screen. Data for the rad50 strain (AID 155);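 further: 0% = growth of vehicle-only cultures of the same strain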; details: S. cerevisiae rad50 strain growth inhibition, stronger effect = higher value
Summary of the method: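 Growth of the mutant yeast was measured after compound exposure and referenced to vehicle-treated cultures.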

[6] = NCI Yeast Anticancer Drug Screen. Data for the mec2-1 strain (AID 157); details: S. cerevisiae mec2-1 strain, stronger effect = higher value
Summary of the method: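 mec2-1 yeast strain, carrying an alteration in DNA damage repair or cell cycle control, was exposed to compounds; growth inhibition was measured relative to vehicle-treated controls.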

[7] = NCI Yeast Anticancer Drug Screen. Data for the rad14 strain (AID 159);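 further: 0% = growth of vehicle-treated control cultures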; details: S. cerevisiae rad14 strain growth inhibition, stronger effect = higher value
Summary of the method: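 Here, inhibition of yeast growth was measured after compound exposure, using a strain with a genetic defect in DNA damage repair and vehicle-treated cultures as the reference.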

[8] = NCI Yeast Anticancer Drug Screen. Data for the sgs1 mgt1 strain (AID 161);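 further: 0% = growth of cultures given vehicle only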; details: S. cerevisiae sgs1 mgt1 strain, stronger effect = higher value
Summary of the method: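 This yeast growth screen uses a strain with defined DNA-repair lesions; compound-treated growth is compared with vehicle-treated growth.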

[9] = NCI Yeast Anticancer Drug Screen. Data for the CLN2oe strain (AID 163);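 further: 0% = growth of vehicle-only control cultures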; details: S. cerevisiae CLN2oe strain, stronger effect = higher value
Summary of the method: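 Yeast cells carrying a defined cell-cycle control alteration were exposed to test compounds. Growth inhibition was scored against vehicle-treated control cultures.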

[10] = NCI Yeast Anticancer Drug Screen. Data for the cln2 rad14 strain (AID 165);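 further: 0% = growth equal to vehicle treated cultures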; details: S. cerevisiae cln2 rad14 strain, stronger effect = higher value
Summary of the method: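 Yeast carrying cln2 and rad14 alterations (cell cycle control and DNA damage repair) were exposed to compounds. Growth inhibition was measured against vehicle-treated controls.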

[11] = NCI Yeast Anticancer Drug Screen. Data for the bub3 strain (AID 167); details: S. cerevisiae bub3 mutant strain, stronger effect = higher value
Summary of the method: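 Whole-cell yeast assay. The mutant strain was incubated with compounds, and growth inhibition was determined by comparison with vehicle-treated cells.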

[12] = NCI Yeast Anticancer Drug Screen. Data for the wt2 strain (AID 169);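 further: 0% = growth of vehicle-treated yeast cultures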; details: S. cerevisiae wt2 strain growth inhibition, stronger effect = higher value
Summary of the method: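 Yeast cells were exposed to test compounds, and growth inhibition was measured relative to vehicle-treated controls.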

[13] = NCI Yeast Anticancer Drug Screen. Data for the mlh1 strain (AID 171);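 further: 0% = growth of vehicle-treated control cultures of the same strain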; details: S. cerevisiae mlh1 strain growth inhibition, stronger effect = higher value
Summary of the method: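 Yeast carrying a defined genetic alteration in DNA damage repair or cell cycle control were exposed to test compounds. Growth inhibition was measured relative to vehicle-treated controls.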

[14] = NCI Yeast Anticancer Drug Screen. Data for the sgs1 strain (AID 173);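 further: 0% = growth of vehicle-only control cultures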; details: S. cerevisiae sgs1 mutant, stronger effect = higher value
Summary of the method: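 Yeast mutant strains carrying defined defects in DNA damage repair or cell cycle control were exposed to test compounds. Growth inhibition was scored against vehicle-treated controls.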

[15] = NCI Yeast Anticancer Drug Screen. Data for the mlh1 rad18 strain (AID 175); details: S. cerevisiae mlh1 rad18 strain growth inhibition, stronger effect = higher value
Summary of the method: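 Growth inhibition of the yeast strain was measured after compound exposure and expressed relative to vehicle-treated controls. The strain carries defined defects in DNA damage repair.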

[16] = NCI Yeast Anticancer Drug Screen. Data for the rad18 strain (AID 177); details: S. cerevisiae rad18 mutant growth inhibition, stronger effect = higher value
Summary of the method: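 Yeast carrying a defined DNA damage repair alteration were exposed to compounds. Growth inhibition was expressed relative to vehicle-treated controls.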

[17] = at 5.0 µM (retest, dose inferred, filed as 0.5)
[18] = at 50.0 µM (retest, dose inferred, filed as 5.0)

Measured: growth inhibition

CC[C@@]1(OC(=O)CCC(=O)O)C(=O)OCc2c1cc1n(c2=O)Cc2cc3ccccc3nc2-1
inactive: [2]; at 1.2 µM 4% | [2]; at 3.7 µM -2% | [2]; at 11.0 µM 7% | [2]; at 33.0 µM 57% | [3]; at 1.2 µM 14% | [3]; at 3.7 µM 47% | [4]; at 1.2 µM -6% | [4]; at 3.7 µM -2% | [4]; at 11.0 µM 9% | [4]; at 33.0 µM 59% | [6]; at 1.2 µM 6% | [6]; at 3.7 µM 6% | [6]; [17] 11% | [6]; at 11.0 µM 66% | [7]; at 1.2 µM 14% | [7]; at 3.7 µM -2% | [7]; at 11.0 µM 31% | [7]; at 33.0 µM 69% | [8]; [17] 30% | [9]; at 1.2 µM 10% | [9]; at 3.7 µM 21% | [9]; at 11.0 µM 33% | [10]; [17] 5% | [10]; at 50.0 µM 37.5% | [11]; at 1.2 µM -15% | [11]; at 3.7 µM -11% | [11]; [17] 16% | [11]; at 11.0 µM 4% | [11]; at 33.0 µM 62% | [11]; at 50.0 µM 64.2% | [12]; at 1.2 µM -13% | [12]; at 3.7 µM -19% | [12]; at 11.0 µM -7% | [12]; at 33.0 µM 69% | [13]; at 1.2 µM -9% | [13]; at 3.7 µM -7% | [13]; at 11.0 µM 2% | [14]; at 1.2 µM 18% | [14]; at 3.7 µM 21% | [14]; at 11.0 µM 31% | [15]; [17] 16% | [16]; at 1.2 µM 6% | [16]; at 3.7 µM 10% | [16]; at 11.0 µM 27% | [16]; at 33.0 µM 68%
active: [1]; at 1.2 µM 78% | [1]; at 3.7 µM 87% | [1]; at 11.0 µM 92% | [1]; at 33.0 µM 95% | [1]; at 100.0 µM 94% | [2]; at 100.0 µM 90% | [3]; at 11.0 µM 79% | [3]; at 33.0 µM 85% | [3]; at 100.0 µM 89% | [4]; at 100.0 µM 89% | [5]; at 1.2 µM 79% | [5]; at 3.7 µM 86% | [5]; [17] 85% | [5]; at 11.0 µM 91% | [5]; at 33.0 µM 94% | [5]; [18] 94% | [5]; at 50.0 µM 80.7% | [5]; at 100.0 µM 94% | [6]; at 33.0 µM 89% | [6]; [18] 94% | [6]; at 50.0 µM 85.9% | [6]; at 100.0 µM 94% | [7]; at 100.0 µM 89% | [8]; [18] 91% | [8]; at 50.0 µM 76.3% | [9]; at 33.0 µM 73% | [9]; at 100.0 µM 87% | [10]; [18] 72% | [11]; [18] 89% | [11]; at 100.0 µM 86% | [12]; at 100.0 µM 87% | [13]; at 33.0 µM 70% | [13]; at 100.0 µM 83% | [14]; at 33.0 µM 80% | [14]; at 100.0 µM 88% | [15]; [18] 85% | [16]; at 100.0 µM 81%
